High-throughput results (PubChem)
Rows were chosen to be rich in hits. Some 6.8% of all compounds tested hit in one or more screens of this group.
KB-3-1 tox = kills parental KB-3-1 adenocarcinoma cells; 1.4% of 400,000 active; KB-3-1 viability, CellTiter-Glo ATP luminescence, 72 h; Potency, µM (titrated, usually from 46.1 µM), most hits filed as cytotoxic; also: nearly all actives have a fitted effect of over 60% in size
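Cells are dispensed, compounds pinned in, plates held at 37 °C for 72 h, then CellTiter-Glo is added and luminescence read after 10 minutes. Cell line: parental KB-3-1 in phenol-red-free DMEM, 10% FBS.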
PTAP TSG101 blk = blocks PTAP/TSG101 interaction to inhibit HIV-1 budding; Fluorescence polarization, FITC-PTAP peptide / Tsg101 binding; Potency, µM (top dose mostly 115 µM), actives largely listed as inhibitors; 340,000 tested, under 10 active; AID 493005; active = well fitted inhibition curve with a large enough effect in the main read-out, with a control signal flat, not every such curve was filed as active; inconclusive = small, poorly fitted or top-dose-only effect, or effect the other way, or a change in a side signal; inactive = no such curve, though single readings can be large or run the other way
Target sequence (Q99816 whole entry, looked up): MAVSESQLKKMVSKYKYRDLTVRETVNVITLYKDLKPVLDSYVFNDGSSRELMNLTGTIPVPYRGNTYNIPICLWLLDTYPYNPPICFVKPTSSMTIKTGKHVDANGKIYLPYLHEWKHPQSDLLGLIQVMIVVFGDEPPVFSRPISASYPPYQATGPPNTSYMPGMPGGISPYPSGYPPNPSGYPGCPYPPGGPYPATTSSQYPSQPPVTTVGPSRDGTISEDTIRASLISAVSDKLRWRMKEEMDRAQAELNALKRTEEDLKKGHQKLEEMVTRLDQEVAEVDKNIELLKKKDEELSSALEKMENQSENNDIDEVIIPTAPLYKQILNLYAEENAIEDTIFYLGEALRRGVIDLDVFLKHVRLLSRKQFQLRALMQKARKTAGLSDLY
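Compounds were pin-transferred onto Tsg101 binding domain (10 uM final) in HEPES pH 7.5 buffer, then FITC-PTAP peptide was added at 50 nM final. After 20 min at RT, polarization reported peptide displacement across a qHTS concentration series.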
KB-V1 cytotox = KB-V1 MDR subline cytotoxicity | KB-V1 MDR cells viability, CellTiter-Glo, 72 h | 3.4% of 400,000 active | Potency, µM (highest dose often 46.1 µM), most hits filed as cytotoxic; also: nearly all actives have a fitted effect of over 60% in size
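In this primary screen, KB-V1 cells overexpressing P-gp are incubated with library compounds (lowest to highest concentration) for 72 h at 37 degrees C before a luminescent ATP viability read.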
MCF10A rerep = induces DNA re-replication in MCF 10a normal breast cells | AID 624296 | MCF 10A DNA re-replication, Hoechst nuclear intensity, 48 h | 2.9% of 350,000 active | Potency, µM (doses to about 46.1 µM), actives largely listed as activators; also: nearly all actives have a fitted effect of over 50% in size
PINK1 expr mod = PINK1 expression modulation | PINK1 immunofluorescence, high-content cytometry, 24 h | Potency, µM (series often up to 76.6 µM), hits mostly activators | 0.2% of 410,000 active | AID 624263; active = well fitted activation curve with a large enough effect; inconclusive = small, poorly fitted or top-dose-only effect; cell line not stated here; also: nearly all actives have a fitted effect of over 65% in size
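Measures PINK1 amount and localization on or inside mitochondria by immunofluorescence. Stable cells get compounds at 5 concentrations for 24 hours before fixation and staining; CCCP controls included.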
SW480 rerep = induces DNA re-replication in SW480 colon adenocarcinoma cells. SW480 DNA re-replication, Hoechst DNA content imaging, 48 h. AID 624297. Potency, µM (series often up to 46.1 µM), most hits filed as activators. 1.8% of 340,000 active; also: nearly all actives have a fitted effect of over 55% in size
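Treated cells incubate 48 hr (37 C, 5% CO2), are stained 40 min with Hoechst, and nuclear fluorescence is enumerated; a rise in nuclei with high DNA signal marks re-replication.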
A number is an active result; - = inactive; ? = inconclusive; . = no result given; ! = not confirmed by another sample. Unless noted, calls follow the shape of the dose curve; as a rule, active = well fitted curve in the direction sought with a large enough effect; inconclusive = small, poorly fitted or top-dose-only effect, or another doubt; inactive = no such curve, though single readings can be large; an effect the other way counts as inactive or inconclusive.

SMILES	KB-3-1 tox	PTAP TSG101 blk	KB-V1 cytotox	MCF10A rerep	PINK1 expr mod	SW480 rerep
O=C(NC(CC(=O)N1CCN(c2ccccc2O)CC1)c1ccccc1)c1ccccc1Cl (centres undefined)	-	-	5.8µM	-	-	-
COc1cc(NC(=O)CN(C)C2CCCCC2)c(C)cc1[N+](=O)[O-]	-	-	4.1µM	-	-	-
CCCCCCSc1cc(-c2nc3cnccn3c2NCCCC)ccc1OC	-	.	-	15µM	-	?
Cc1ccc(NC(=O)CN2C(=O)CCc3ccccc32)cc1C	-	.	-	.	-	.
O=C(c1ccco1)N1CCN(C(=O)c2cc(-c3ccccc3)nc3ccccc23)CC1	-	-	-	-	-	-
Cc1ccc(NC(=O)c2ccc(OC(=O)c3ccco3)cc2)cc1	-	-	-	21µM	-	?
COc1ccc(C(OCC(O)CNCCc2ccccc2)c2ccc(OC)cc2)cc1 (centres undefined)	?	-	16µM	-	-	?
O=C1NC(=Nc2ccccc2)SC1Cc1ccccc1 (centres undefined)	-	-	-	-	-	5.8µM
Cc1nn(CC(=O)Nc2ccc3c(c2)nc(CCN2CCCCC2)n3C)c(=O)c2ccccc12	-	-	-	16.4µM	-	?
CCc1ccc(S(=O)(=O)ON2C(=O)c3ccccc3C2=O)cc1	-	-	-	18.4µM	-	?
O=C(COc1ccccc1[N+](=O)[O-])N1CCC(c2nc3ccccc3o2)CC1	.	.	.	.	-	.
O=C(COc1ccccc1)Nc1nnc(-c2ccccc2)o1	-	-	-	-	-	-
CC1CCN(C(=O)CSc2c(C(C)C)cnc3c2c(=O)n(C)c(=O)n3C)CC1	.	.	.	.	-	.
COc1cc(-c2noc(CCCC(=O)NCc3ccccc3)n2)cc(OC)c1OC	-	-	6.51µM	-	-	-
CCN1CCN(c2nn3c(=O)c4ccccc4nc3c3ccccc23)CC1	?	-	?	-	-	-
CCC(CC)c1nc(C#N)c(NCc2ccccc2)o1	15µM	-	?	?	-	?
Clc1ccccc1-c1nccc(NCc2cccs2)n1	.	.	.	.	-	.
COc1ccc(CN2CCC(N(CCc3ccccc3)Cc3ccccc3)CC2)c(OC)c1	?	-	13µM	15µM	-	?
COc1ccc(CCNC(=O)c2cc(C(=O)c3cc(C)ccc3O)cn(CCc3ccc(OC)cc3)c2=O)cc1	-	-	?	?	-	-
COc1cc(NC(=O)c2nn(C)c3c2COc2ccccc2-3)cc(OC)c1OC	.	.	.	.	-	.
Cc1nn(C)c(C)c1CN(Cc1nc(-c2ccc(F)cc2F)oc1C)C1CC1	-	-	?	-	-	-
CCOC(=O)Cn1c(C2CC(=O)N(c3ccc(C)cc3)C2)nc2ccccc21 (centres undefined)	-	.	-	.	-	.
O=c1c(Cl)c(O)c2cccc3c4ccccc4n1c23	-	-	?	23µM	-	-
CCOC(=O)c1c(C)[nH]c(C(=O)COC(=O)CNC(=O)c2ccc(Cl)cc2)c1C	-	-	4.1µM	-	-	.
Cc1ccc2c(c1)-c1onc(C(=O)N(C)c3cccc(C(F)(F)F)c3)c1CO2	?	.	-	.	-	.
SMILES	KB-3-1 tox	PTAP TSG101 blk	KB-V1 cytotox	MCF10A rerep	PINK1 expr mod	SW480 rerep
COc1ccccc1CCC(=O)Nc1ncc(C)s1	?	-	23.1µM	?	-	?
CCOC(=O)C1=C(C)NC(SC)=C(C#N)C1CC(C)C (centres undefined)	4.11µM	-	5.17µM	?	-	7.31µM
Oc1cccc2ccc(Nc3ccccn3)nc12	5.8µM	-	?	5.8µM	?	?
Cc1ccc(S(=O)(=O)CC(=O)Nc2sc3c(c2C#N)CCCC3)cc1	-	.	-	.	-	.
COc1ccc(CN(C)C(=O)CNC(=O)c2sc3ccccc3c2Cl)c(OC)c1OC	?	-	5.8µM	-	-	-
CCOc1ccc(CCNC(=O)CSCc2nc(-c3cccc(C)c3)oc2C)cc1OCC	-	.	?	.	-	.
Cc1noc(C)c1C(=O)N1CCC2(CCN(C(=O)Nc3ccccc3)CC2)CC1	.	.	.	.	-	.
Cc1cccc(NC(=O)c2oc3ccccc3c2NC(=O)Cc2coc3cc(C)cc(C)c23)c1	-	.	-	.	-	.
CCc1ccc(-c2nc(C(N)=O)c3[nH]c(=O)n(-c4ccccc4OC)c3n2)cc1	-	-	-	?	-	9.2µM
CCOC(=O)c1sc(NC(=O)c2cc(CC)on2)c(C(=O)OCC)c1C	-	.	-	.	-	.
Cc1noc(C)c1C(=O)Nc1sc2c(c1C(N)=O)CCC2	-	-	-	-	?	-
Cc1nc(SCC(=O)N2CCN(c3ccccn3)CC2)c(C#N)c(C)c1C	-	-	7.3µM	-	-	-
O=C(c1noc2c1CCc1ccccc1-2)N1CCOCC1	-	-	16µM	-	-	-
Cc1ccc(CNc2ccc3c(c2)OCO3)cc1	?	?	?	23µM	?	23µM
CS(=O)(=O)N1CCCC(C(=O)NC2CCCCCCC2)C1 (centres undefined)	-	-	?	23.1µM	.	-
Cc1ccc(C)c(N(CC(=O)Nc2ccc(-c3nc4ccc(C)cc4s3)cc2)S(C)(=O)=O)c1	-	-	?	?	?	?
COc1ccc(NC(=O)c2ccc3c(c2)c(C)c(C)n3Cc2ccc(F)cc2)c(OC)c1	-	.	-	.	-	.
CN(C1=C(NC(=O)c2ccccc2)C(=O)c2ccccc2C1=O)C1CCS(=O)(=O)C1 (centres undefined)	?	-	?	23µM	-	?
Cc1ccc(C(=O)NC(=S)Nc2ccc(S(=O)(=O)N3CCN(C)CC3)cc2)cc1	-	-	23.1µM	-	-	-
COc1ccccc1-n1c2nc3ccccc3nc2c2c(=O)n(-c3cc(C)cc(C)c3)cnc21	-	-	?	23µM	-	?
O=c1c2ccccc2nc(/C=C/c2cccc(Br)c2)n1CCCO	-	-	-	?	-	?
C=CCn1c(C)cc(C(=O)CN2NS(=O)(=O)c3ccccc3C2=O)c1C	?	-	?	?	-	?
COc1ccc(C=NNc2ccc(S(=O)(=O)Nc3ccccc3C(=O)O)cc2[N+](=O)[O-])c(OC)c1	-	-	-	-	-	-
CC(=O)C1=C(C)NC(SCC(=O)c2cc(Cl)ccc2Cl)=C(C#N)C1c1ccco1 (centres undefined)	-	-	-	?	-	?
CCCCN1CN(S(=O)(=O)c2ccc(OC)cc2)c2nc3ccccc3nc21	-	-	-	-	-	-
CCOC(=O)/C=c1\s/c(=C\c2c(OC)ccc3ccccc23)c(=O)n1CC(=O)NCC1CCCO1 (centres undefined)	4.61µM	-	2.31µM	1.16µM	-	5.8µM
CC(C)(C)c1ccc(Cn2c(=O)cnc3ccccc32)cc1	?	-	?	14.6µM	-	?
O=C(CSc1nc2c([nH]c3ccccc32)c(=O)n1-c1cccc(Cl)c1)c1ccccc1	-	.	?	.	-	.
COC(=O)c1ccc(Sc2nnnn2-c2ccccc2)c([N+](=O)[O-])c1	?	-	?	?	-	10µM
O=C(Nc1cccnc1)c1cc(-c2cccc(Br)c2)nc2ccccc12	-	-	10.3µM	?	-	-
